PubChem BioAssay AID1745845 (National Center for Advancing Translational Sciences (NCATS), 2022)
“And” between values parts separate entries of the source, which are not always exact repeats. Identical values can stand only once. Screen size: about 360,000 compounds; about 2,600 (0.72%) were called active. Not shown: some 5% with an inconclusive outcome. The sample as a whole holds a higher share of actives than the screen did. A number with no mark means an inactive call. Calls follow the shape of the dose curve; as a rule, active = well fitted inhibition curve with a large enough effect; inconclusive = small, poorly fitted or top-dose-only effect; inactive = no such curve, though single readings can be large or run the other way.

test: Primary qHTS for Inhibitors of ATXN expression; conditions: HEK-293 ATXN2-luciferase reporter, luminescence, 24 h; series mostly up to 57 µM; activity change, negative = inhibition: at the top concentration; also: nearly all actives have a fitted effect of over 55% in size
From the text: University of Utah School of Medicine, Salt Lake City, Utah
Spinocerebellar ataxia type 2 (SCA2) is a multisystem neurodegenerative disease caused by a dominantly acting mutation leading to expansion of a polyQ domain in the ataxin-2 protein (ATXN2). SCA2 patients develop progressive ataxia and later lose function in other neuronal systems. Prominent parkinsonian signs develop in some patients. Like many neurodegenerative disorders, no symptomatic or disease-modifying treatments are known.
The primary objective of the proposed research is to identify compounds inhibiting ATXN2 expression and to test them for efficacy in SCA2 mouse models. We have developed a cell-based assay paired with an in vivo mouse model using identical luciferase expression constructs. This approach takes advantage of an ATXN2-luciferase transgene, with the luciferase gene flanked by the upstream and downstream portions of the ATXN2 gene. Here we describe a 5-7 dose quantitative high thoroughput screen (qHTS) for compounds lowering ATXN2 expression. We screened the NIH Molecular Libraries Small Molecule Repository (MLSMR) and NCGC's mechanistically annotated (MIPE) and drug repurposing (NPC) collections of compounds for lowering expression of an ATXN2-luciferase reporter in HEK-293 cells. The assay is a multiplexed cell viability assay to ensure target reduction in the absence of cytotoxicity. Secondary qHTS assays included a CMV-luciferase reporter expressed in HEK-293 cells as well as a biochemical assay using recombinant luciferase to detect inhibitors of the reporter enzyme. Compounds that inhibit ATXN2 expression but is not cytotoxic were selected for confirmatory and secondary screens.
PROTOCOL TABLE (as described by Inglese J, Shamu CE and Guy RK. 2007)
SEQUENCE No. (e.g., 1, 2, 3, etc.); […] (e.g., Cells, Incubation, Reagent, etc.); VALUE; DESCRIPTION.
1; Cells; 4 uL; white, solid bottom, 1536-well Greiner assay plate.
2; Incubation; 2 hr; 37 degree C in 5% humidified CO2.
3; Compounds; 23 nL; Kalypsis pintool (Wako USA) equipped with a 1536-well pin head.
4; Incubation; 24 hr; 37 degree C in 5% humidified CO2.
5; Reagent; 1 uL; Gly-Phe-7-Amino-4-trifluoromethylcoumarin.
6; Incubation; 30 min; 37 degree C in 5% humidified CO2.
7; Detection; Fluorescence; ViewLux plate reader (PerkinElmer).
8; Reagent; 3 uL; SteadyGlo luciferase solution (Promega).
9; Incubation; 5 min; room temperature.
10; Detection; Luminescence; ViewLux plate reader (PerkinElmer).
NOTES (numbers refer to Sequence numbers above)
1. S2 cells expressing ATXN2-luciferase reporter were suspended in phenol-red free DMEM and dispensed in assay plates using a Multidrop Combi dispenser (Thermo Fisher Scientific).
2. Assay plates were incubated. Evaporation was prevented by covering assay plates with metal lids containing holes to allow gas diffusion.
3. Compounds were added in a dose response manner with the final concentrations of 57, 11.4, 2.28, 0.46, 0.091, 0.018, 0.0037 uM. Vehicle-only plates, with DMSO being pin-transferred to columns 5-48, were inserted uniformly at the beginning and the end of each library to monitor and record any shifts in assay performance.
5. 125 uM Gly-Phe-7-Amino-4-trifluoromethylcoumarin (MP Biomedicals) working concentration was used at a final concentration of 25 uM.
7. To assess cell viability; the assay plates were read using the ViewLux high-throughput CCD imager (PerkinElmer), wherein single end-point fluorescence measurement was acquired (excitation 405/10; emission 540/25 nm).
8. Detection reagent SteadyGlo Luciferase (Promega) was added to the assay plate.
10. Luminescence is then measured on the ViewLux imager equipped with a clear emission filter using a 2 sec exposure. All screening operations were performed on a fully integrated robotic system (Kalypsys) containing one RX-130 and two RX-90 anthropomorphic robotic arms (Staubli).
[…]
% is scaled to controls: 0 for no effect and ±100 for the full control effect; potency is read from the fitted curve at half-maximal effect.

In order of rising “activity change, negative = inhibition” value:
1. COc1c(C)cc(C(O)c2ncc(-c3cccc(C(F)(F)F)c3)[nH]2)cc1C (centres undefined)  -29.7%
2. Cc1cc(Nc2ccc(Br)cc2)nc2ccccc12  -28.1%
3. Cc1ccc(S(=O)(=O)N(CC(=O)N/N=C/c2ccc(F)cc2)c2cccc3cccnc23)cc1  -22.9%
4. CCCn1c2ccccc2c2cnn(CC(=O)NCCCN3CCCCC3CC)c(=O)c21 (centres undefined)  -19.6%
5. CCC(=O)N1CCc2cc(S(=O)(=O)NC(CC(C)C)C(=O)NCCc3cccc(C)c3)ccc21 (centres undefined)  -19.1%
6. COC1C(CO)OC(n2cnc3c(=S)nc(N)[nH]c32)C1O (centres undefined)  -17%
7. CC(C)Oc1ccc(CN2CCC(n3nccc3NC(=O)c3cccnc3)CC2)cc1  -14.9%
8. O=C1Nc2ccccc2NC(c2ccc3c(c2)OCO3)=C1N(Cc1ccc(F)cc1)C(=O)c1ccco1  -10.1%
9. Cc1cc(O)ccc1-c1cc(C(=O)NCc2cc(C(F)(F)F)cc(C(F)(F)F)c2)[nH]n1  -9.72%
10. CC(C(C)N1CC(=O)NC(=O)C1)N1CC(=O)NC(=O)C1 (centres undefined)  -9.63%
11. COCC(C)NS(=O)(=O)c1ccc(N2CCCCS2(=O)=O)cc1 (centres undefined)  -1%
12. C[C@@H]1CCC[C@H](C)N1CCCC(O)(c1ccccc1)c1ccccn1 (some centres undefined)  -0.369%
13. COc1ccc(CC(N)c2csc(NC(=O)Cc3ccccc3)n2)cc1 (centres undefined)  0%
14. CCOc1cc(C2C(C(=O)Nc3ccc(OC)cc3)=C(C)Nc3nc(SC)nn32)ccc1O (centres undefined)  0%
15. Cn1c(=O)nc2n(-c3ccc(Br)cc3)c3cccc(Cl)c3cc-2c1=O  0.426%
16. CC(C)Cn1c(C2CC(=O)N(c3ccccc3Cl)C2)nc2ccccc21 (centres undefined)  0.8%
17. COc1ccccc1CNC(=O)c1ccc(NC(=O)N2CC(C)Sc3ccccc32)cc1 (centres undefined)  0.839%
18. O=C(O)CSc1c2c(nc3cc(C(=O)Nc4cccc(C(F)(F)F)c4)ccc13)CCCC2  1.19%
19. CN1CCN(CCCNC(=O)c2cc3c(=O)oc4ccccc4c3s2)CC1  1.64%
20. C=CCN(CC=C)C(=O)CN1C(=O)c2ccccc2C1=O  4.2%
21. COC(=O)c1c(NC(=O)C(C)Oc2ccc(Cl)c(C)c2)sc(C)c1C (centres undefined)  5.21%
22. O=C(CNC(=O)c1cccnc1)N/N=C/c1cc(Br)c(O)c(Br)c1  5.36%
23. COc1cccc(CNCc2c(C(=O)O)n(Cc3ccc(C)cc3)c3cc(C)ccc23)c1OC  5.45%
24. O=C(Nc1ccnn1C1CCN(Cc2cccc(OCCO)c2)CC1)C1CCCC1  6.2%
25. Cc1cc(C)n(-c2nnc(N3CCN(c4ccccc4)CC3)nn2)n1  6.31%
26. COc1ccc(Cl)cc1N(C)C(=O)c1cc2c(=O)oc3ccc(C)cc3c2s1  6.73%
27. Clc1cccc(-n2ncc3c(NCCc4ccccc4)ncnc32)c1  8.97%
28. Cc1cc(C(=O)COC(=O)CCCN2C(=O)c3ccccc3C2=O)c(C)n1C  10.3%
29. Cc1ccc(NC(=O)C(Cc2ccccc2)NS(=O)(=O)c2ccc3c(c2)oc(=O)n3C)cc1C (centres undefined)  11.9%
30. N#C/C=C/N1CCN(Cc2ccc3c(c2)OCO3)CC1  12.5%
31. Cn1c(=O)c(C(=O)O)nn(-c2ccccc2)c1=O  13.3%
32. O=C(CSc1nc2c(c(=O)[nH]1)CN(Cc1ccc3c(c1)OCO3)CC2)Nc1cc(F)ccc1F  15.6%
33. Cc1cccc(-n2c(=O)c3c(c4cc(C)ccc4n3C)n(CC(=O)Nc3ccccc3Cl)c2=O)c1  15.8%
34. COC(=O)c1cc(Cl)c(NC(C)=O)cc1OC  16.7%
35. COc1cccc(NC(=O)c2csnn2)c1  20.7%
36. CC(Nc1ccc(-c2nc(-c3ccco3)no2)cc1[N+](=O)[O-])c1ccccc1 (centres undefined)  30.4%
37. CCc1ccc(C=C2SC(=S)NC2=O)cc1  46.5%
38. NN=C(NN=Cc1ccccc1)c1ccccc1  59.1%

For `Fc1ccc2[nH]c3c(N4CCSCC4)ncnc3c2c1`, the Potency was 15.8 µM (active).
For `Fc1ccc2[nH]c3c(N4CCN(Cc5ccc6c(c5)OCO6)CC4)ncnc3c2c1`, the Potency was 14.1 µM (active).
For `Cc1cc(N/N=C\c2ccc(Br)cc2)nc(-n2nc(C)cc2C)n1`, the Potency was 10 µM (active).
For `COc1cc(NC(=O)c2[nH]cnc2C(N)=O)cc(C(=O)Nc2cccc(C(F)(F)F)c2)c1`, the Potency was 10 µM (active).
For `C=CCn1c(C)cc(C(=O)CN2C(=O)c3ccccc3C2=O)c1C`, the Potency was 7.08 µM (active).
For `CCC1CCCCN1CCCNC(=O)c1cc2c(Cl)nc3ccccc3c2s1` (centres undefined), the Potency was 22.4 µM (active) and 31.6 µM (active).
With `c1cncc(CN2CCC(n3ncc4c(N5CCOCC5)nc(-c5ccc6[nH]ccc6c5)nc43)CC2)c1` the Potency was 21.7 µM (active).
For `O=C(N/N=C/c1ccccc1O)/C(=C/c1ccccc1)CCO`, the Potency was 3.55 µM (active).
For `O=C(CSc1cccc2cccnc12)N/N=C/c1cccnc1`, the Potency was 22.4 µM (active).
With `CO[C@@H]1[C@@H](O)[C@H](O)[C@@H](n2c3c(Cl)cccc3c3c4c(c5c6cccc(Cl)c6[nH]c5c32)C(=O)NC4=O)O[C@@H]1CO` the Potency was 0.273 µM (active).

In the case of `O=C(CCC(=O)Nc1ccccc1)N/N=C/c1ccccc1F`, the activity change, negative = inhibition is reported as 10.2% [at 11.3 µM].
